The results in this text go back to PubChem BioAssay (NCI).

The panel holds about 83,000 compounds, 20% with a hit somewhere; the sample as a whole holds those more often.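 Assay: single dose, 48 h. Readout: percent growth (0 = no net growth; negative = cell death). Active: <10.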 Activity calls are given as the source filed them.

For this assay, the system named is RPMI-8226 leukemia. Description: NCI-60 one-dose screen, 48 h (100 = growth as untreated, 0 = no growth, -100 = all killed). Particulars: 10 µM unless noted. As for the experimental part: Growth inhibition of the RPMI-8226 human tumor cell line is measured as a screen for anti-cancer activity. Cells are grown in 96 well plates and exposed to the test compound for 48 hours. Compounds are tested at a single concentration, which is 10^-5 M for most compounds. The reported endpoint is percent growth (GI% or GIPRCNT), where numbers from 0 - 100% represent growth inhibition, and numbers from -100% - 0 represent cell death. For example, a value of 40 represents 60% growth inhibition. A value of 0 means no net growth occurred over the course of the experiment. A value of -40 indicates 40% of cells at the beginning of the experiment died by the end of the experiment. A value of -100 means all cells are dead at the end of the experiment.
NCI-60 Human Tumor Cell Lines Screen was performed using the standard one-dose NCI protocol, which is described in more detail at https://dtp.cancer.gov/discovery_development/nci-60/default.htm.
Compounds with GIPRCNT values below 10 were considered active. Activity score was based on GIPRCNT using the following formula: […]
Score is 0 for GIPRCNT values of 100 or above, 50 for GIPRCNT values of 0, and 100 for GIPRCNT values of -100.
In the case of `COc1cc(OC)c(/C=C/S(=O)(=O)Cc2ccc(OC)c(NCC(=O)NO)c2)c(OC)c1`, the growth was 20.2% (inactive).
On to `COc1ccc(-c2nc3ccc(-c4nnc(SCC(=O)Nc5ccc(C(=O)/C=C/c6ccc(Cl)cc6)cc5)o4)cc3[nH]2)cc1`, for which the growth was 79.9% (inactive).
Turning to `O=C(O)c1ccc(-n2cc(CNc3cc(F)c(F)c(F)c3)c(-c3ccc(F)cc3)n2)cc1`, the growth is 76.3% (inactive).
The same measure for `Nc1nc(Nc2ccccc2SSc2ccccc2Nc2nc(N)nc(-c3ccc4ccccc4c3)n2)nc(-c2ccc3ccccc3c2)n1`: 84.3% (inactive); for `COc1ccc([C@H]2[C@H](O)C(=O)N2c2cc(OC)c(OC)c(OC)c2)cc1F`: 26.9% (inactive); for `CC1(C)[C@@H](O)CC[C@]2(C)[C@H]3CC[C@@H]4[C@H]5[C@H](C(=O)/C=C\c6ccc([N+](=O)[O-])cc6)CC[C@]5(O)CC[C@@]4(C)[C@]3(C)CC[C@@H]12`: 11.7% (inactive).
`Cn1cc(CNc2nc3ccc(OC/C(=C/F)CN)cc3o2)ccc1=O`: the growth is 110% (inactive).
Take `NS(=O)(=O)c1ccc(Nc2nc(N/N=C/CCc3ccccc3)nc(Nc3ccccc3)n2)cc1`: the growth was 101% (inactive).
For `O=C(Cn1c(-c2ccccc2)nc2cc(Cl)c(Cl)cc21)N=Nc1c(O)[nH]c2ccc(Cl)cc12` the value was 59% (inactive); for `COC(=O)C[Se]C(=O)Cc1c(C)n(C(=O)c2ccc(Cl)cc2)c2ccc(OC)cc12`, 90.8% (inactive); for `CCNC(=O)N1CCc2cc(OC)c(OCCc3ccc(OC)cc3)cc2C1c1ccc(Cl)cc1C` (stereo not given), 20% (inactive).
Take `CCOC(=O)c1c(Nc2ccccc2)nn2c(-c3ccc(OC)cc3)ccnc12`: the growth was 75.1% (inactive).
For `CCNC(=O)N1CCc2cc(OC)c(OCCc3ccc(OC)nc3)cc2C1c1ccc(OC)cc1C` (stereo not given) the value was 31.4% (inactive); for `NC(=O)c1cccc(C#CCNC[C@H]2C[C@@H](n3ccc4c(Cl)ncnc43)[C@H](O)[C@@H]2O)c1`, 110% (inactive); for `Cc1occc1-c1nc2s/c(=C/c3ccc(-c4cc(C(F)(F)F)ccc4Cl)o3)c(=O)n2n1`, 99.5% (inactive).
As for `CC(C)(C)n1nnnc1C(Nc1cccc2c1OCO2)c1cc2cccc3ccc4cccc1c4c32` (stereo not given), the growth is 55.3% (inactive).
On to `CCO/C=N/C1=C(C#N)C(c2ccc(Cl)cc2)c2sc3c(CC)cccc3c2O1` (stereo not given), for which the growth is 9.39% (active).
The same measure for `CN1CCN(Cc2ccc(NC(=O)c3cncc(C#Cc4cnc5ccc(NCCCO)nn45)c3)cc2C(F)(F)F)CC1`: -36.9% (active); for `COc1ccc(-c2nn(-c3ccc(S(C)(=O)=O)cc3)cc2/C=N/O)cc1`: 102% (inactive); for `c1ccc(C(c2nc3ncncc3[nH]2)N2CSc3nc4ncncc4n3C2)cc1` (stereo not given): 29.4% (inactive).
On to `CS(=O)(=O)Nc1cc(-c2ccc3ncc(C#N)c(NCc4cccc(F)c4)c3c2)cnc1Cl`, for which the growth was -24.2% (active).
The same measure for `Cc1ccc(NC(=O)CNc2cc(C(N)=O)cc(F)c2C)c(Cl)c1`: 90.6% (inactive).
For `O=C(CNc1nc(-c2cccc([N+](=O)[O-])c2)cs1)Nc1cccc([N+](=O)[O-])c1`, the growth was -18.8% (active).
Take `NC(N)=Nc1ccc(Oc2cccc(NC(N)=Nc3ccc(I)cc3F)c2)cc1`: the growth was 62.3% (inactive).
The same measure for `Cc1nn(-c2ccccc2)c2ncnc(N/N=C/c3ccccc3O)c12`: 20.4% (inactive); for `CC(=O)N1C(=S)NC(=O)C1CC(C)C` (stereo not given): 99% (inactive); for `Cc1ccc(CSc2nc(-c3ccc(Cl)cc3)c(C#N)c(N3CCOCC3)n2)cc1`: 82.2% (inactive).
On to `N#Cc1c(-c2cccs2)cc(-c2cnccn2)nc1SCC(=O)c1ccc(F)cc1`, for which the growth was 97.7% (inactive).
On to `O=S(=O)(NCCCNc1nccc(-c2[nH]c(-c3ccccc3)nc2-c2ccc(Cl)c(O)c2)n1)c1cccc(F)c1`, for which the growth was 41.1% (inactive).
On to `Cc1c(Cl)cccc1S(=O)(=O)Nc1ccc2c(c1)C(=O)N(C1CCC(=O)NC1=O)C2=O` (stereo not given), for which the growth is 84.5% (inactive).
With `COc1cc(OC)c(S(N)(=O)=O)cc1C(C)=O`, the growth was 103% (inactive).
For `O=C(Nc1ccc2c(ccn2Cc2ccccn2)c1)c1ccnnc1` the value was 94.4% (inactive); for `CNC(=O)c1cc(Oc2ccc3nc(NC(=O)c4cc(N5CCOCC5)cc(C(F)(F)F)c4)sc3c2)ccn1`, 51.6% (inactive).
As to `CCOC(=O)C1=NNC(c2ccc(Cl)cc2)C1C(=O)N1C(=S)NC(=O)C1CC(C)C` (stereo not given), the growth was 95% (inactive).
`O=C(Nc1cccc(C(F)(F)F)c1)c1cc(-c2ccc(F)cc2F)ccc1O`: the growth is -10.3% (active).
As to `COc1ccccc1-n1cc(C#N)c(N)c1C(=O)c1ccc(Cl)cc1`, the growth was 88.3% (inactive).
The same measure for `O=C1CCC(N2C(=O)c3ccc(NS(=O)(=O)c4ccccc4OC(F)(F)F)cc3C2=O)C(=O)N1` (stereo not given): 61% (inactive).
Consider `COc1cccc(C(=O)Nc2cccc(C#Cc3cccc4[nH]nc(N)c34)c2)c1`, for which the growth is 39.2% (inactive).
For the molecule `Nc1ncc(-c2ccc3ncnc(N4CCc5cc(F)c(F)cc54)c3c2)cn1`, the growth is 4.99% (active).
Turning to `CC(C)(C)c1ccc(C(=O)Nc2nc3ccc(O)cc3s2)cc1`, the growth is 22.1% (inactive).
